The source made the active and inactive calls.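 How the source made its calls, unless noted: active means mean z-score across replicates of 1.96 or higher in either the MELAS or the Rieske mutant cell line; inactive means the rest.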

The nature of experiment [1]: survival rescue of mitochondrial mutant cells in low glucose, primary screen, MELAS cybrids, Rieske KO mouse fibroblasts, CellTiter-Glo (AID 1508586).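 Further: test concentration not given here; z relative to plate mean and SD of compound and empty wells.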 In general terms: ATP-based viability assays read luminescence as a measure of living cells.
A short description of experiment [2]: viability rescue of complex I mutant cybrids, primary screen, cell-based, galactose medium, ATP luminescence (AID 1645843;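 active means z-score of at least 1.8 in each of two replicates, scored against plate mean and spread of sample wells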;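 further: positive z means more ATP and so rescue of galactose-driven cybrid death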). The following applies: complex I mutant cybrid cells, 72 h, stronger effect = higher value.
Setting [3] is: MELAS cybrid survival, CellTiter-Glo 48 h, stronger effect = higher value.
Where [4] appears, read: Rieske KO mouse fibroblast survival, CellTiter-Glo 72 h.

`Cc1ccc2c(-c3cc4c(n(CC5CC5)c3=O)CCN(C(=O)c3ccc5c(c3)OCO5)C4)cccc2n1`: the results for the z-score in experiment [1] (setting [3]), in experiment [1] (setting [4]) and in experiment [2] were 2.47 (active), 3.71 and -0.54 (inactive), respectively.

Take `COC(=O)c1c(NC(=O)C2CCC2)c2cc(NC3CCSCC3)cnc2n1CCc1ccccn1`: the z-score is -0.0865 (inactive) in experiment [1] (setting [3]), -0.308 in experiment [1] (setting [4]) and 1.1 (inactive) in experiment [2].

For `CN(Cc1ccco1)C(=O)c1nn(C)c2c1CC(N1CCOc3ccc(Cl)cc3C1)CC2` (configuration not stated), the z-score in experiment [1] (setting [3]) was -0.11 (inactive); in experiment [1] (setting [4]) it was 0.109; in experiment [2] it was -0.61 (inactive).

Consider `NCCCC[C@@H]1NC(=O)[C@@H]2C[C@H](NC(=O)c3sccc3Cl)CN2C1=O`, for which the z-score was -0.4 (inactive) in experiment [1] (setting [3]), -0.67 in experiment [1] (setting [4]) and -0.915 (inactive) in experiment [2].

For the compound `COc1ccccc1C(=O)N1CCN2C(=O)[C@@H]3CSCN3C(=O)[C@H]2C1`, the results for the z-score in experiment [1] (setting [3]), in experiment [1] (setting [4]) and in experiment [2] were -0.216 (inactive), 0.475 and -0.395 (inactive), respectively.

With `Cc1c(CN2CC(=O)N(Cc3ccccc3)CC(O)C2)c(=O)n(-c2ccccc2)n1C` (configuration not stated), the z-score was 0.325 (inactive) in experiment [1] (setting [3]), -0.72 in experiment [1] (setting [4]) and 0.83 (inactive) in experiment [2].

As for `CN1CCCC1CCNC(=O)c1cc(-c2ccccc2)cc(S(=O)(=O)N2CCSCC2)c1` (configuration not stated), the z-score in experiment [1] (setting [3]) is -0.508 (inactive); in experiment [1] (setting [4]), -0.0913; in experiment [2] it was 0.505 (inactive).

On to `O=C(NCC1CCCO1)[C@@H]1C[C@H](CN2CCOCC2)CN(Cc2ccc3ccccc3c2)C1` (some centres not stated), for which the z-score was -0.349 (inactive) in experiment [1] (setting [3]), -0.753 in experiment [1] (setting [4]) and 0.17 (inactive) in experiment [2].

On to `COc1cc(CN2CCc3c(cc(-c4cccc(F)c4)c(=O)n3CCn3ccc(C)n3)C2)ccc1O`, for which the results for the z-score in experiment [1] (setting [3]), in experiment [1] (setting [4]) and in experiment [2] were 0.37 (inactive), 0.944 and -0.15 (inactive), respectively.

Consider `CC[C@@H]1NC(=O)[C@H]2CN(C(=O)Oc3cccc4ccccc34)CCN2C1=O`, for which the figures for the z-score in experiment [1] (setting [3]), in experiment [1] (setting [4]) and in experiment [2] were 0.408 (inactive), 0.404 and -1.61 (inactive), respectively.

Regarding `CCOC(=O)c1nn(CCC(F)(F)F)c2c1CN(C(=O)c1ccco1)CC2`, the z-score in experiment [1] (setting [3]) was -0.696 (inactive); in experiment [1] (setting [4]), -0.531; in experiment [2], -0.32 (inactive).

As for `COc1ccc(CN2C(=O)N(C)C3(CCN(Cc4cccn4-c4ccccn4)CC3)C2=O)cc1`, the figures for the z-score in experiment [1] (setting [3]), in experiment [1] (setting [4]) and in experiment [2] were -0.452 (inactive), -0.368 and 0.16 (inactive), respectively.

On to `CC(C)[C@@H]1NC(=O)[C@@H]2C[C@H](NC(=O)c3cc(C(C)(C)C)nn3C)CN2C1=O`, for which the results for the z-score in experiment [1] (setting [3]), in experiment [1] (setting [4]) and in experiment [2] were 0.0639 (inactive), 0.0296 and -0.355 (inactive), respectively.

In the case of `O=C(NCCn1ccnc1)c1cc(NCC2CC2)cc(S(=O)(=O)N2CCCC2)c1`, the results for the z-score in experiment [1] (setting [3]), in experiment [1] (setting [4]) and in experiment [2] were -0.151 (inactive), 0.62 and 1.69 (inactive), respectively.

`C=CCn1nc(C(=O)N2CCSCC2)c2c1CCC(N1CCOc3ccc(Cl)cc3C1)C2` (configuration not stated): the z-score in experiment [1] (setting [3]) was -0.526 (inactive); in experiment [1] (setting [4]) it was -0.713; in experiment [2], 0.51 (inactive).

Take `Cc1ccc(C(=O)N[C@H]2C[C@H]3C(=O)N[C@@H](Cc4ccc(O)cc4)C(=O)N3C2)cc1F`: the z-score was -0.462 (inactive) in experiment [1] (setting [3]), -0.468 in experiment [1] (setting [4]) and 0.075 (inactive) in experiment [2].

With `CCN1C(=O)N(CC(N)=O)C(=O)C12CCN(CC(C)Cc1ccc3c(c1)OCO3)CC2` (configuration not stated), the values for the z-score in experiment [1] (setting [3]), in experiment [1] (setting [4]) and in experiment [2] were 0.0615 (inactive), -0.343 and 1.17 (inactive), respectively.

As for `Cc1c(CN2CCc3c(c(C(=O)NC4CCCC4)nn3CC(C)C)C2)c(=O)n(-c2ccccc2)n1C`, the values for the z-score in experiment [1] (setting [3]), in experiment [1] (setting [4]) and in experiment [2] were -0.389 (inactive), -0.276 and 0.17 (inactive), respectively.

For `CC(=O)c1cccc(-c2cc3c(n(C)c2=O)CCN(C(=O)c2ccc4[nH]c5c(c4c2)CCCC5)C3)c1`, the z-score is -0.0854 (inactive) in experiment [1] (setting [3]), -0.491 in experiment [1] (setting [4]) and -1.45 (inactive) in experiment [2].

As for `COCC(=O)Nc1c(C(=O)OC)n(C)c2ncc(NCc3cnn(C)c3C)cc12`, the z-score in experiment [1] (setting [3]) was -0.241 (inactive); in experiment [1] (setting [4]) it was -0.209; in experiment [2], -0.64 (inactive).

In the case of `O=C1N[C@H](Cc2ccc(O)cc2)C(=O)N2CCN(C(=O)c3cccc4ccccc34)C[C@H]12`, the figures for the z-score in experiment [1] (setting [3]), in experiment [1] (setting [4]) and in experiment [2] were 0.285 (inactive), -0.378 and -0.195 (inactive), respectively.

As for `COC(=O)c1c(NC(=O)C2CC2)c2cc(NC3CCOCC3)cnc2n1Cc1ccccc1`, the z-score in experiment [1] (setting [3]) is -0.892 (inactive); in experiment [1] (setting [4]), 0.482; in experiment [2], -0.845 (inactive).

`Cc1csc(-c2cc(C(=O)NCCCN3CCOCC3)cc(S(=O)(=O)N3CCOCC3)c2)c1`: the z-score in experiment [1] (setting [3]) is -0.167 (inactive); in experiment [1] (setting [4]) it was 0.151; in experiment [2], 2.09 (inactive).

With `Cc1cnc(CNC(=O)c2cc(-c3ccccc3)cc(S(=O)(=O)N3CCN(C)CC3)c2)cn1`, the figures for the z-score in experiment [1] (setting [3]), in experiment [1] (setting [4]) and in experiment [2] were 0.213 (inactive), -0.355 and -0.045 (inactive), respectively.

As to `COC(=O)c1c(NC(=O)c2ccoc2)c2cc(NC(C)CSC)cnc2n1Cc1ccccc1` (configuration not stated), the values for the z-score in experiment [1] (setting [3]), in experiment [1] (setting [4]) and in experiment [2] were -1.27 (inactive), 0.841 and -1.28 (inactive), respectively.

Take `COC(=O)c1c(NC(=O)Cc2ccccc2)c2cc(NCc3nccs3)cnc2n1CC(C)C`: the z-score is -0.876 (inactive) in experiment [1] (setting [3]), 1.74 in experiment [1] (setting [4]) and -1.62 (inactive) in experiment [2].

Regarding `COc1ccc(CCn2nc(C(=O)N(C)C)c3c2CCN(C(=O)c2csc4c2CCCC4)C3)cc1`, the results for the z-score in experiment [1] (setting [3]), in experiment [1] (setting [4]) and in experiment [2] were -0.0604 (inactive), -0.104 and 1.47 (inactive), respectively.

Consider `O=C(NCCn1cncn1)c1cc(-c2ccccc2)cc(S(=O)(=O)N2CCSCC2)c1`, for which the z-score in experiment [1] (setting [3]) was -0.182 (inactive); in experiment [1] (setting [4]) it was 0.272; in experiment [2], 1.56 (inactive).

Turning to `CC(C)C[C@@H]1NC(=O)[C@H]2CN(S(=O)(=O)c3cccc4ccccc34)CCN2C1=O`, the z-score in experiment [1] (setting [3]) was -0.496 (inactive); in experiment [1] (setting [4]) it was -0.159; in experiment [2] it was -0.92 (inactive).

These data come from PubChem BioAssay.
